# Compound activity as filed in PubChem BioAssay.
# TbPYK inhibitor: blocks Trypanosoma brucei pyruvate kinase. Q57TT1. TbPYK enzyme, Kinase-Glo Plus ATP luminescence, 45 min. Potency, µM (top dose mostly 76.8 µM), inactives show at the top dose activity, negative = inhibition, usual class: inhibitors. hit rate 0.12% among 410,000; further: potency means the concentration at half of the fitted maximal effect; on the % scale 0 is the no-effect control and ±100 the full control effect; nearly all actives have a fitted effect of over 50% in size
#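 Activity of T. brucei pyruvate kinase was followed by Kinase-Glo Plus luminescence after the enzyme reacted 45 min at room temperature with 130 uM ADP (final) and substrate. Test compounds were added before ADP at multiple concentrations.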
# FBPA Giardia inh: Giardia lamblia aldolase inhibition; hit rate 0.71% among 290,000; Potency, µM (highest dose often 59.6 µM), inactives show top-dose activity, negative = inhibition, hits mostly inhibitors; purified Giardia FBPA; AID 2451; further: potency means the concentration at half of the fitted maximal effect; on the % scale 0 is the no-effect control and ±100 the full control effect; nearly all actives have a fitted effect of over 55% in size
# Target sequence (A8B2U2 whole entry, looked up): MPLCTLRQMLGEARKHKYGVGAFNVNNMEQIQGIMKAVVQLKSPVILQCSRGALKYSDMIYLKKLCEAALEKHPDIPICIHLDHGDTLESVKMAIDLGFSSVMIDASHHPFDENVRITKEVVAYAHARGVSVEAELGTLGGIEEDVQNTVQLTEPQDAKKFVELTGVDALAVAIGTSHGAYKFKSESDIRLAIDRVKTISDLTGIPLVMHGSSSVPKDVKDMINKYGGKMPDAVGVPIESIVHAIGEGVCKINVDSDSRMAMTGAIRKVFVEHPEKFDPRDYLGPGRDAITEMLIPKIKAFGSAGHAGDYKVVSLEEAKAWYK
#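 Giardia FBPA (40 nM reagent) was preincubated 10 min at RT with compound (up to 57.5 uM final), then substrate plus GAPDH/TPI/NAD/arsenate coupling system with diaphorase/resazurin was added; resorufin fluorescence (525/598 nm) was read after 20 min.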
# LmPK inhibitor: blocks Leishmania mexicana pyruvate kinase activity. Potency, µM (series often up to 57.5 µM), without a hit: top-dose activity change, negative = inhibition, most hits filed as inhibitors. hit rate 0.37% among 290,000. purified LmPK, Kinase-Glo ATP luminescence, 1 h. Q27686; further: potency means the concentration at half of the fitted maximal effect; on the % scale 0 is the no-effect control and ±100 the full control effect
#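 Purified LmPK (0.1 nM) with 0.5 mM PEP and 0.1 mM ADP in imidazole buffer pH 7.2 with MgCl2/KCl, 1 h at room temperature. ATP formed was read by luciferase luminescence and normalized to no-enzyme and uninhibited controls.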
# RE007 growth inh: less growth of the S. pombe RE007 Vpr strain; Potency, µM (top dose mostly 92.2 µM), for inactives: at the top dose activity change, negative = less growth, hits mostly inhibitors; S. pombe RE007 Vpr strain, BacTiter-Glo ATP luminescence, 24 h; hit rate 0.21% among 360,000; active means well fitted falling curve with a large enough effect; inconclusive means small, poorly fitted or top-dose-only effect; inactive means no such curve, though single readings can be large or run the other way; further: potency means the concentration at half of the fitted maximal effect; on the % scale 0 is the no-effect control and ±100 the full control effect; nearly all actives have a fitted effect of over 50% in size
#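 Fission yeast RE007 carrying one integrated HIV-1 vpr copy, seeded at OD 0.01 in PMG+AL medium with 23 nL pinned compound. Grown 24 h at 30 degrees; viability read by BacTiter-Glo luminescence after 5 min.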
# Shiga toxin inh: blocks Shiga toxin action in Vero cells. Vero cells, Shiga toxin protein synthesis inhibition reporter. inhibition, % at 38.7 µM. hit rate 9.2% among 290,000. AID 2315; in the data active means inhibition mostly above about 28%, no sharp cut-off; inactive means mostly below about 43%; further: 0% is about no effect
# CHX counter: affects cycloheximide protein synthesis inhibition readout, counter-screen. cell reporter, cycloheximide protein synthesis inhibition counterscreen. max response, %. hit rate 12% among 300,000. AID 2314; in the data active means max response mostly above about 13%, no sharp cut-off; inactive means mostly below about 14%; further: read at 38.3 µM for the half of the compounds with a filed dose; 0% is about no effect
# The depositor's hits bear a star; ? = inconclusive; · = no result shown; + = active, no number; [ ] = remark or other dose. This is one part of a sample in which hits are shown more often than they occur. Unless noted, the call rests on the fitted dose curve; in most records, active means well fitted curve in the direction sought with a large enough effect; inconclusive means small, poorly fitted or top-dose-only effect, or another doubt; inactive means no such curve, though single readings can be large; an effect the other way counts as inactive or inconclusive.
SMILES,TbPYK inhibitor,FBPA Giardia inh,LmPK inhibitor,RE007 growth inh,Shiga toxin inh,CHX counter
O=C(NCc1ccc(Cl)cc1)c1cc(-c2ccco2)on1,-4%,6%,-1%,-20%,-15,10
CCOC(=O)CSc1nc(C)c2cccc(C)c2n1,0%,-7%,3%,-2%,14,10
O=C(NCc1ccccn1)c1ccc(Cl)s1,-3%,4%,-4%,-5%,26,24*
Nc1ncnc(Nc2ccc(F)c(Cl)c2)n1,3%,-9%,-5%,0%,57*,19*
O=c1c(NCCc2ccc(Cl)cc2)nccn1-c1ccccc1,-4%,·,·,·,·,·
C=CCNc1nc(Cl)nc(NCc2ccco2)n1,-1%,9%,-1%,4%,-5,-2
O=C(NCc1ccco1)c1ccc2c(c1)N(Cc1ccccc1F)C(=O)c1ccccc1S2(=O)=O,-4%,·,·,·,·,·
CN(C)c1ccnc(NCc2ccccc2)c1C#N,3%,9%,-3%,-2%,55*,30*
Cc1oc(=O)c(NC(=O)c2ccccc2)cc1C(N)=O,3%,-3%,-3%,-5%,18,3
COc1cc(OC)c(NC(=O)C(CC(C)C)N2Cc3ccccc3C2=O)cc1Cl (configuration not stated),-3%,·,·,·,·,·
Cc1ccc(OCC(=O)NCC2(N3CCN(C)CC3)CCCCC2)cc1,7%,·,·,·,·,·
Cn1c(-c2ccc3c(c2)OCO3)cnc1N,19%,15%,-6%,-8%,-4,13*
O=C(C/C=N/OCc1c(Cl)cccc1Cl)c1ccccc1,4%,-2%,3%,-23%,48,37*
Brc1cccc2sc(N3CCCC3)nc12,-6%,5%,6%[11.5 µM],1%,89,34*
COc1ccc2cc3cc(C(=O)NCc4ccc(C)cc4)oc3nc2c1,-1%,·,·,·,·,·
Cc1ccccc1Cn1cc(NC(=O)c2cc(C3CC3)on2)cn1,-3%,17%,8%,1%,73*,44*
CC(N=C1NS(=O)(=O)c2ccccc21)C(=O)N1CCc2ccccc2C1 (configuration not stated),-2%,-1%,-8%,3%,46*,19*
CCc1nnc(NC(=O)c2ccc(N3C(=O)CCC3=O)cc2)s1,-1%,1%,4%,2%,35,16*
CCOc1ccc(NC(=O)CN2C(=O)C(c3ccccc3)=NC23CCC(C)CC3)cc1 (configuration not stated),-9%,·,·,·,·,·
COc1ccccc1CNC(=O)Cc1c(C)c2c(cc(C)c3c(C)coc32)oc1=O,-3%,·,·,·,·,·
Cc1ccc(NC(=O)c2ccccc2O)cc1,-7%,-8%,-24%,32µM*,+,34*
CCC(NC(=O)c1ccccc1NC(=O)c1ccccc1)C(=O)NNC(=O)c1cccnc1 (configuration not stated),-19%,3%,3%,2%,-18,11
CC1CCC2(CC1)NC(=O)N(CC(=O)N1CCN(S(=O)(=O)c3ccc4c(c3)CCC4)CC1)C2=O (configuration not stated),0%,·,·,-7%,·,·
CCC1CCCCN1C(=O)CSc1nnc(-c2ccc(Cl)s2)o1 (configuration not stated),-6%,6%,5%,-25%,82*,38*
CN(c1ccc(C(=O)N2CCOCC2)cc1[N+](=O)[O-])C1CCCCC1,-1%,2%[12.9 µM],1%,5%,95*,48*
SMILES,TbPYK inhibitor,FBPA Giardia inh,LmPK inhibitor,RE007 growth inh,Shiga toxin inh,CHX counter
O=C1CCCC(O)=C1C=Nc1ccc(O)cc1,-1%,1%,-3%,0%,32,13
CCOC(=O)c1cnc2cc3c(cn2c1=O)CCCC3,-6%,-4%,-5%,-2%,55*,28*
Cc1c([N+](=O)[O-])c(C(=O)Nc2ccc3c(c2)OCCO3)nn1C,?,4%,14µM*,-9%,85*,52*
Cc1cccc(OCC(=O)Nc2ccc(-c3nc4cc(C)ccc4o3)c(O)c2)c1,-1%,·,·,·,·,·
Cc1cc(C)c(S(=O)(=O)c2cccc(Cl)c2)c(=O)[nH]1,0%,7%,1%,1%,23,-2
COC(=O)c1ccc(NC(=O)CNc2ccccc2)cc1,2%,-1%,-6%,17%,61*,36*
O=C(O)c1ccccc1-c1ccccc1C(=O)Nc1ccc2c(c1)CCC2,-1%,0%,-1%,-1%,·,2
Cc1ccc(C(=O)COC(=O)CN2C(=O)C3C4CCC(C4)C3C2=O)cc1C (configuration not stated),1%,1%,7%,-3%,7,12*
COCC(=O)N1CCC(n2nccc2NC(=O)CCOc2ccccc2)CC1,0%,·,8%,-7%,36*,24*
CC(=O)Oc1ccc(Cn2cnc3cc4ccccc4cc32)cc1,1%,-12%,2%,10%,19,15*
CC(=O)Nc1ccc(N=Nc2ccc(O)cc2)cc1,2%,-1%,-14%,1%,+,35*
CCN(CC)c1ccc(S(=O)(=O)N2CCOCC2)cc1NC(=O)CSc1n[nH]c(N)n1,0%,0%,2%,-8%,44*,45*
Cc1oc2ccc(O)c(CN3CCCC3)c2c1C(=O)Nc1ccc(C(C)C)cc1,-6%,·,·,·,·,·
Cc1cc(C(=O)NCc2cccnc2)no1,4%,6%,-1%,-9%,-8,-2
Cc1ccc(C(C)C)cc1NC(=O)Nc1ccc([N+](=O)[O-])cc1,1%,-9%,1%,·,34*,33
COc1ccc(N2C(=O)c3ccccc3C2=O)cc1,1%,1%,-16%,0%,55*,19*
Cc1ccc(SCCC(=O)NCC2CCCO2)cc1 (configuration not stated),-2%,0%,-4%,16%,23,13*
NC(=S)N/N=C/c1coc2cc(Br)ccc2c1=O,-4%,1%,-1%,?,2,-4
O=C(N/N=C/C=C/c1ccccc1)c1ccncc1,6%,?,-1%,2%,-20,0
CCc1ccccc1NC(=O)CCCSc1nc2ccccc2s1,-15%,2%,4%,1%,13,12*
O=C1/C(=C/c2cccc([N+](=O)[O-])c2)CCc2ccccc21,1%,11%,-8%,?,57*,59*
Cc1ccc(COc2ccc(-c3nnco3)cc2)cc1,1%,13%,1%,·,67*,40*
O=C(NCc1cccnc1)c1cc(-c2ccco2)on1,-3%,-27%,-4%,3%,75*,44*
O=C(CCS(=O)(=O)c1ccccc1)NC1CCCCC1,0%,·,-8%,8%,90*,59*
O=S(=O)(Nc1cccc2ncccc12)c1cccs1,4%,?,5%,-3%,6,29*
COc1ccc(/C(N)=N/OC(=O)Cc2cccs2)cc1,-8%,3%,-1%,-1%,113*,44*
CCOC(=O)CC(=O)CSc1ncnc2c1cnn2-c1ccccc1,-5%,-7%,-1%,-28%,81*,58*
